# Compound activity (PubChem)
# The list is not random: actives were taken first. Their share in the collection is about 2.9%.
# TAG inh – inhibitors of triacylglycerol accumulation | H9c2 cells, Nile Red lipid (TAG) fluorescence; cells loaded with 200 µM oleic acid | inhibition, % at 12.5 µM | 230,000 tested, 0.66% active;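 active means pattern-corrected inhibition of lipid staining of at least 50% with the nuclear-stain viability signal not falling by more than 50%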;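 further: 0% = DMSO wells and 100% = triacsin C control wells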
# A3A deaminase – inhibitors of human APOBEC3A DNA deaminase; recombinant A3A, FAM/TAMRA ssDNA deamination fluorescence; P31941; inhibition, % at 20 µM; 330,000 tested, 0.41% active;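 active means at least 40% inhibition at 20 µM here, with at most 30% in a related deaminase screen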;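 further: plate controls were A3A with DMSO for no effect and wells lacking A3A enzyme for full effect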
# Target sequence (P31941 whole entry, looked up): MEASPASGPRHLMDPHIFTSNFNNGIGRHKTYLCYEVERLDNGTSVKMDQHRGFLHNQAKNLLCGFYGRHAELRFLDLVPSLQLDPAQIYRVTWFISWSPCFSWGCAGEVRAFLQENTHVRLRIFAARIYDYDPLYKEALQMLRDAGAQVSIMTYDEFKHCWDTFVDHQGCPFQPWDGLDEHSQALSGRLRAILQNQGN
# PfGluPho inh – PfG6PD (Plasmodium falciparum) enzyme inhibition. PfGluPho enzyme, NADPH resazurin-diaphorase fluorescence. inhibition, % at 20 µM. 350,000 tested, 0.78% active;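 active means inhibition reaching at least a set limit at 20 µM in the primary screen, cut at about 59% in these data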;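 further: 0% = DMSO wells with substrate and 100% = DMSO wells lacking glucose-6-phosphate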
# H9c2 protect – protects H9c2 cardiomyocytes from peroxide injury. AID 588492. 360,000 tested, 0.63% active. protection from H2O2 cell death, % at 20 µM. H2O2 injury protection, ATPLite, 2 h;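 active means compounds giving at least 50% protection of heart cells from peroxide-induced death in the single-dose screen, raw or plate-pattern-corrected value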;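 further: 0% = DMSO wells with peroxide and 100% = DMSO wells without peroxide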
# A3G deaminase – inhibitors of human APOBEC3G DNA deaminase; recombinant A3G, ssDNA deamination FAM/TAMRA fluorescence; inhibition, % at 20 µM; 330,000 tested, 0.28% active;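 active means inhibition of at least 40% at 20 µM, with no more than 30% in the related APOBEC3A deaminase screen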;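 further: plate controls were DMSO wells with A3G for no effect and wells lacking A3G enzyme for full effect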
# Target sequence (Q9HC16 whole entry, looked up): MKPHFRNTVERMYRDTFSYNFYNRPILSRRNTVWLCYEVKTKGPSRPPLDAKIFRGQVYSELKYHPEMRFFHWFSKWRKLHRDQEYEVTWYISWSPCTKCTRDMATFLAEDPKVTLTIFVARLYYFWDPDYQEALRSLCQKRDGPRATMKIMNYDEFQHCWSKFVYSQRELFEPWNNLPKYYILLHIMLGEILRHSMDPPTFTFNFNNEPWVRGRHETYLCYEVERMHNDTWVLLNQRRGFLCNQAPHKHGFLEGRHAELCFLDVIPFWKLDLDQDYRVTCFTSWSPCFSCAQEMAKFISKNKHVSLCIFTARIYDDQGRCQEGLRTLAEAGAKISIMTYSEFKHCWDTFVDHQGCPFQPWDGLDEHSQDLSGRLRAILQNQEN
# NadD inh – inhibitors of Staphylococcus aureus NadD. purified NadD enzyme, colorimetric absorbance read-out. inhibition, % at 20 µM. 360,000 tested, 0.78% active; in the data active means inhibition above about 26%
# PfG6PD confirm – confirmation of Plasmodium falciparum G6PD inhibitors. recombinant PfGluPho, NADPH-diaphorase-resazurin fluorescence. 2,400 tested, 34% active. shares compounds with PfGluPho inh. inhibition, % at 20 µM;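 active means inhibition of at least 50% at 20 µM in any single replicate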;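 further: 0% = DMSO with substrate and 100% = DMSO lacking glucose-6-phosphate substrate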
# Diaphorase 10uM – diaphorase inhibition or oxidation at 10 uM NADPH; shares compounds with PfGluPho inh; diaphorase-coupled resazurin reduction, fluorescence, NADPH 10 uM; inhibition, % at 20 µM; 820 tested, 39% active;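 active means average inhibition reaching 50% or more with the compound at 20 µM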;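 further: resorufin red fluorescence formed as diaphorase reduces resazurin using NADPH; 0% = DMSO with enzyme and 100% = DMSO without enzyme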
# Diaphorase 30uM – counter-screen for P. falciparum G6PD inhibitors: diaphorase inhibitors, oxidizers; shares compounds with PfGluPho inh; Diaphorase/resazurin coupled assay, resorufin fluorescence, 30 uM NADPH; inhibition, % at 20 µM; 820 tested, 29% active; AID 504863;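 active means inhibition averaging 50% or more, tested at 20 µM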;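 further: 0% = DMSO with enzyme and 100% = DMSO wells lacking diaphorase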
# * hit, by the source's call; / = not tested or not shown.
SMILES,TAG inh,A3A deaminase,PfGluPho inh,H9c2 protect,A3G deaminase,NadD inh,PfG6PD confirm,Diaphorase 10uM,Diaphorase 30uM
Cc1cc([N+](=O)[O-])nn1CCCC(=O)Nc1sc2c(c1C(N)=O)CCCC2,/,0,67*,16,35,-1,32,/,/
C=CC(=O)N1C/C(=C/c2ccc(F)cc2)C(=O)/C(=C\c2ccc(F)cc2)C1,78*,/,62*,-16,/,-7,14,/,/
O=[N+]([O-])c1ccc(Nc2ccccc2O)c([N+](=O)[O-])c1,-26,/,66*,-7,/,-2,27,/,/
COC(=O)/C(=N/Nc1ccc(C)cc1)N1CCCc2ccccc21,/,-1,76*,5,-7,-4,29,/,/
CCc1ccc(NC(=O)CSc2nnc(CNC(=O)c3ccc(OC)cc3)o2)cc1,/,-6,4,0,-7,-3,/,/,/
CCOC(=O)C1(Cc2ccccc2Cl)CCN(Cc2csc(C(C)=O)c2)CC1,-8,-2,63*,-2,-10,-1,25,/,/
Nc1ncnc2c1ncn2[C@@H]1O[C@H](COP(=O)(O)O)[C@@H](O)[C@H]1O,-6,-3,-4,41,-7,5,/,/,/
CCCCN1C(=O)C(CC(=O)NCCN2CCOCC2)CC(C(=O)N(C)C)=C1C (stereo unspecified),-1,/,-3,17,/,0,/,/,/
Cc1ccc(-c2c(C(=O)N/N=C/c3ccc(C)o3)nnn2-c2nonc2N)cc1,/,-2,79*,9,-4,4,60*,63*,47
Cc1cccc(C(=O)NNC(=O)c2ccc(NS(=O)(=O)c3cccs3)cc2)c1C,-2,0,-3,0,1,-6,/,/,/
CCCCCCCC[n+]1cccc(C(=O)N(CC)CC)c1,/,1,-11,-2,-1,-2,/,/,/
CC(C(=O)Nc1ccccc1F)N1CCN(C)CC1 (stereo unspecified),/,-4,/,/,-7,/,/,/,/
N=C1N(c2ccccc2)C(=S)C(=Nc2ccccc2)N1c1ccccc1,-11,/,65*,-16,/,3,26,/,/
O=c1cc(-c2ccccc2)nc2c(-c3ccccc3)c(C(F)(F)F)[nH]n12,1,-2,-15,-10,-7,11,/,/,/
Cc1ccc(/C=C/C(=O)OCC(=O)Nc2cccc(S(=O)(=O)N(C)C)c2)o1,-2,-2,14,-6,-5,-6,/,/,/
COc1ccc(S(=O)(=O)Nc2cc(SCC(=O)O)c(O)c3ccccc23)cc1,/,1,110*,-17,19,4,96*,43,33
COc1ccc(OCC(=O)Nc2cc(-c3nn(C)c(=O)c4ccccc34)ccc2N2CCOCC2)cc1,6,4,7,20,-2,-6,/,/,/
Cc1nc(-c2ccc3c(c2)CCC(=O)N3)cs1,13,-6,-15,0,-2,2,/,/,/
O=C(O)c1ccccc1NS(=O)(=O)c1cccc(C(F)(F)F)c1,/,2,-16,7,-2,2,/,/,/
COc1cc(F)ccc1-c1csc(C(O)(c2ccccc2)C(F)(F)F)n1 (stereo unspecified),-4,/,/,-18,/,0,/,/,/
O=C(CBr)c1ccc([N+](=O)[O-])c(CS(=O)(=O)c2ccc(Cl)cc2)c1,/,-4,80*,32,-2,-2,74*,30,16
COCCNC(=S)Nc1ccc(N2CCOCC2)c(S(=O)(=O)Nc2ccc(Cl)cc2)c1,1,/,92*,-20,/,-1,70*,-37,-6
Fc1cccc(Nc2ncnc3c2cnn3-c2ccccc2)c1,-4,0,70*,-22,-10,-6,13,/,/
Cc1ccc2nc3sc(C(=O)N4CCCc5ccccc54)c(N)c3cc2c1,/,-6,33,7,-14,25,/,/,/
COc1ccccc1-n1cc(C(=O)c2cc(Cl)ccc2O)cc(C#N)c1=O,-5,-3,-20,-3,-6,3,/,/,/
SMILES,TAG inh,A3A deaminase,PfGluPho inh,H9c2 protect,A3G deaminase,NadD inh,PfG6PD confirm,Diaphorase 10uM,Diaphorase 30uM
O=C(/C=C/c1ccc2c(c1)OCO2)c1cccnc1,/,-4,-9,3,-10,-4,/,/,/
COC(=O)NC(=S)Nc1ccc(Oc2ccc(Cl)cc2)c(Cl)c1,/,-1,56,-4,-2,-7,/,/,/
Cc1ccc(C(=O)N2CCN(Cc3ccccc3)CC2)cc1S(=O)(=O)N1CCOCC1,-9,0,-1,-1,-8,7,/,/,/
C=CCOc1ccc(CNc2ccc3[nH]c(=O)[nH]c3c2)cc1OC,9,/,85*,1,/,5,66*,15,19
Cc1ccc(S(=O)(=O)c2nnn3c2nc(N2CCCCC2)c2ccccc23)cc1,/,3,72*,-4,0,3,25,/,/
COc1cc(OC)c(C2CC(=O)N3CN(c4ccccc4)CSC3=C2C#N)cc1OC (stereo unspecified),/,-4,81*,-5,25,22,58*,-5,-3
Cc1nn(-c2ccccc2)nc1-c1nnc(-c2ccc(C(F)(F)F)cc2)o1,-9,0,-10,2,7,-6,/,/,/
COc1ccc2[nH]c(=O)c(CN(Cc3nnnn3Cc3ccco3)C3CCCCC3)cc2c1,15,35,35,44,10,8,/,/,/
S=c1nc2[nH]c3ccccc3c2n[nH]1,14,/,66*,6,/,0,10,/,/
COc1ccc(-n2c(C)cc(/C=N/Nc3nnc(C)n3N)c2C)cc1,/,0,66*,-21,-2,2,44,/,/
COc1ccccc1N1CCN(/N=C/c2cc(OC)c(O)c(OC)c2)CC1,/,-6,76*,28,-4,3,7,/,/
CC(=O)CSc1ccc(-c2nc3cc(C)c(C)cc3[nH]2)cn1,25,-4,67*,-32,-11,-5,20,/,/
O=C1C(=O)N(c2ccccn2)C(c2cccc(F)c2)/C1=C(/O)c1ccccc1 (stereo unspecified),/,-4,4,-2,-8,6,/,/,/
COc1cccc2cc(-c3ccnc(N)n3)oc12,15,2,0,-5,-4,-4,/,/,/
COc1ccc(Cl)cc1NC(=O)c1cccc([N+](=O)[O-])c1O,-1,/,77*,-14,/,-1,57*,42,38
O=[N+]([O-])c1ccc(Sc2cccc3cccnc23)c([N+](=O)[O-])c1,/,-1,148*,-8,-6,3,99*,71*,61*
Cc1c2cc[n+](CCN3CCCCC3)cc2c(C)c2c1[nH]c1ccc(O)cc12,4,/,87*,3,/,48*,12,/,/
N#Cc1c(NC(=O)Cn2nc(C(F)(F)F)c3c2CCCC3)sc2c1CCC2,/,0,70*,4,25,12,43,/,/
